Data published in PubChem BioAssay.
Several values for one entry are separate records, joined by “and”; a condition that tells them apart may be missing. Equal values may be shown once. Activity calls are given as the source filed them.

Legend:
[1] = small molecules captured by biotinylated probe aFSTL3 – biochemical, small-molecule microarray, fluorescence 635/667, stem cell growth factor project, primary screen (AID 1064); details: higher = more signal;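 also: measures binding of the biotinylated anti-FSTL3 antibody to printed compounds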
[2] = binders from COS7 lysate, DM2A8 probe, primary screen, torsin A project, cell lysate, small-molecule microarray, fluorescence 635/667 (AID 1065); details: higher = more signal, COS7 lysate expressing mutant human TOR1A
[3] = small molecules captured by biotinylated probe aFGF2 – biochemical, small-molecule microarray, fluorescence 635/667, stem cell growth factor project, primary screen (AID 1067); details: higher = more signal;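 also: measures binding of biotinylated aFGF2 protein to printed compounds on slides; z-score merges feature fluorescence and signal-to-noise across triplicate slides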
[4] = small molecules captured by biotinylated probe aFGF10 – biochemical, small-molecule microarray, fluorescence 635/667, stem cell growth factor project, primary screen (AID 1071); details: higher = more signal;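 also: score merges 667 nm spot intensity and signal to noise from triplicate slides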
[5] = biological target: Neurogenic locus notch homolog protein 2 (Homo sapiens) (UniProt Q04721); test: small molecules binding Notch2 protein – biochemical, small-molecule microarray, 635 nm fluorescence, stem cell growth factors, primary screen (AID 1073); details: higher = more signal
[6] = biological target: Pro-neuregulin-1, membrane-bound isoform (Homo sapiens) (UniProt Q02297); test: small molecules binding neuregulin-1 protein – biochemical, small-molecule microarray, fluorescence 635/667, psychiatric disease protein project, primary screen (AID 1075); details: NRG1 binding, 635 nm fluorescence, higher = more signal;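 also: score combines 667 nm spot fluorescence with signal to noise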
[7] = tested on: Neuregulin-1 EGF-like domain; test: small molecules binding NRG1 EGF domain – biochemical, small-molecule microarray, 635 nm fluorescence, primary screen (AID 1081); details: higher = more signal;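 also: binding of the protein to compounds printed on small-molecule microarray slides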
[8] = FRG1 expression reporter modulators in myotubes – cell-based, C2C12 myotubes, firefly/Renilla luciferase, luminescence, FRG1 inhibition for FSHD, primary screen (AID 1084); details: FRG1 promoter luciferase, higher = more signal, called active from +8 up or from −8 down
[9] = small molecules captured by biotinylated probe aFST – biochemical, small-molecule microarray, fluorescence 635/667, stem cell growth factor project, primary screen (AID 1086); details: higher = more signal;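 also: score merges 667 nm fluorescence with signal-to-noise of each printed compound spot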
[10] = binders of probe aHhip on microarray, primary screen, stem cell growth factor project, biochemical, small-molecule microarray, fluorescence 635/667 (AID 1087); details: higher = more signal;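 also: score merges spot fluorescence at 667nm with spot signal to noise ratio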

Sequence of Neurogenic locus notch homolog protein 2 (Homo sapiens) (Q04721 whole entry, looked up, canonical isoform): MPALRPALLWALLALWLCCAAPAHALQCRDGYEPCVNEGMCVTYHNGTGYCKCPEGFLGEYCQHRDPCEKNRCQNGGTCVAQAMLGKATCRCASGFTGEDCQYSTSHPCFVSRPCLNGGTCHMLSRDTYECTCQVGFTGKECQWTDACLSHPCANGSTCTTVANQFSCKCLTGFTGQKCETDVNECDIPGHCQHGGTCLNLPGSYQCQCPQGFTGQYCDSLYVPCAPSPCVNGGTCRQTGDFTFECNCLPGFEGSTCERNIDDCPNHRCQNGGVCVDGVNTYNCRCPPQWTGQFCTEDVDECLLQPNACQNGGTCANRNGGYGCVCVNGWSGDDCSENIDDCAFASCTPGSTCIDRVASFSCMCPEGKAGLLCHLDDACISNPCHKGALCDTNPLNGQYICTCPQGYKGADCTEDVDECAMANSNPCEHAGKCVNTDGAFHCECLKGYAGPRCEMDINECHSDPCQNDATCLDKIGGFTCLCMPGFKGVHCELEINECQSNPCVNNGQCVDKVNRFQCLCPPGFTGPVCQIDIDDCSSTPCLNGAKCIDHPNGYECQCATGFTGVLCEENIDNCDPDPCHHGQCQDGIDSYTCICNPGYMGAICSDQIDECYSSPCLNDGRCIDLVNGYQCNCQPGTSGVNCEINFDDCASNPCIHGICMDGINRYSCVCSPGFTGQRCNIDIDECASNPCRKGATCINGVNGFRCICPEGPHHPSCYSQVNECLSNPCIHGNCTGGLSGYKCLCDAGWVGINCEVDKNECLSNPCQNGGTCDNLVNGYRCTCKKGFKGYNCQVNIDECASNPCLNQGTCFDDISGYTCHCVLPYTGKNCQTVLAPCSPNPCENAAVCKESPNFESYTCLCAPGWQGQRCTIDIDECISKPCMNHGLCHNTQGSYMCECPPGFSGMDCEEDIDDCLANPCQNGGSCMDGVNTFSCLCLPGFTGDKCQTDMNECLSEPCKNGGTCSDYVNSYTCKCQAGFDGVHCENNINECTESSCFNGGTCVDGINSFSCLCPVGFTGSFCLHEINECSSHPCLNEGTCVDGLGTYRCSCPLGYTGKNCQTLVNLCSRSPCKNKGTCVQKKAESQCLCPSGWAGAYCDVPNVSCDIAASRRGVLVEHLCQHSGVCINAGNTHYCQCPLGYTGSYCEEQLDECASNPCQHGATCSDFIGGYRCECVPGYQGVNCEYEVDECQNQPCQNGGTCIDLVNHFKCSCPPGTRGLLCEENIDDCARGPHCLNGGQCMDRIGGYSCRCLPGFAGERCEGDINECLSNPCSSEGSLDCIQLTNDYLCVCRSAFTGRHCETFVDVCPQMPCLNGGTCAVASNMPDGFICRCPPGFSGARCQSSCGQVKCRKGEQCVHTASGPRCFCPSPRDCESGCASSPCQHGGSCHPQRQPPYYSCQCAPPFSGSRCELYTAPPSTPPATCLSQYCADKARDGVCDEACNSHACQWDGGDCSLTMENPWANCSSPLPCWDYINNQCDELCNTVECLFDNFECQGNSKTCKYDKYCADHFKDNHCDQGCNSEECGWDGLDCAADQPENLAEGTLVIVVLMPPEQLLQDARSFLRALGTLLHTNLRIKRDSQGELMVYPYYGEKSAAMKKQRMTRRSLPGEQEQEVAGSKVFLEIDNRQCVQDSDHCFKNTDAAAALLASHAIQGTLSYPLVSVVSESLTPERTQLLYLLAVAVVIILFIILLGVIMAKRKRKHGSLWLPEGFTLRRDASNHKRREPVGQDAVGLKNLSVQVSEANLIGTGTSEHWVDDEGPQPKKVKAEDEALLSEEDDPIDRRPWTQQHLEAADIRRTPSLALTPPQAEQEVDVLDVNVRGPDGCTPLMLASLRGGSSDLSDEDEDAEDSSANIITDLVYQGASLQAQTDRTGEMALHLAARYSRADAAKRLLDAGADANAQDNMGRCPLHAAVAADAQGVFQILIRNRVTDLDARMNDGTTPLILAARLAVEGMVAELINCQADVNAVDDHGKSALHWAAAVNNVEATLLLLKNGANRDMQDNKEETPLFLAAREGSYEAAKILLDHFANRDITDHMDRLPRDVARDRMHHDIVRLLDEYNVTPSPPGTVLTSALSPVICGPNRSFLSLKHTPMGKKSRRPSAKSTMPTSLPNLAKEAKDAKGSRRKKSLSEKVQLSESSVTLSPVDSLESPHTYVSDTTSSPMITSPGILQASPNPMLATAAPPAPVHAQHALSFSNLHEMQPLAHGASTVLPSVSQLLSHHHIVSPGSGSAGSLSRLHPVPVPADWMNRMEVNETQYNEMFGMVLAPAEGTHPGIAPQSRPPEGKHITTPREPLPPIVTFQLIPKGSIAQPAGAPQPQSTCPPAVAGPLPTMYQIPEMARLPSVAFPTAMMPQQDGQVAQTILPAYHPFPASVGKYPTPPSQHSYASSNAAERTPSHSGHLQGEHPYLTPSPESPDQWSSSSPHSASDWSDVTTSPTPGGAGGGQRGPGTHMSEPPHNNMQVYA
Sequence of Pro-neuregulin-1, membrane-bound isoform (Homo sapiens) (Q02297 whole entry, looked up, the tested form may be a part, canonical isoform): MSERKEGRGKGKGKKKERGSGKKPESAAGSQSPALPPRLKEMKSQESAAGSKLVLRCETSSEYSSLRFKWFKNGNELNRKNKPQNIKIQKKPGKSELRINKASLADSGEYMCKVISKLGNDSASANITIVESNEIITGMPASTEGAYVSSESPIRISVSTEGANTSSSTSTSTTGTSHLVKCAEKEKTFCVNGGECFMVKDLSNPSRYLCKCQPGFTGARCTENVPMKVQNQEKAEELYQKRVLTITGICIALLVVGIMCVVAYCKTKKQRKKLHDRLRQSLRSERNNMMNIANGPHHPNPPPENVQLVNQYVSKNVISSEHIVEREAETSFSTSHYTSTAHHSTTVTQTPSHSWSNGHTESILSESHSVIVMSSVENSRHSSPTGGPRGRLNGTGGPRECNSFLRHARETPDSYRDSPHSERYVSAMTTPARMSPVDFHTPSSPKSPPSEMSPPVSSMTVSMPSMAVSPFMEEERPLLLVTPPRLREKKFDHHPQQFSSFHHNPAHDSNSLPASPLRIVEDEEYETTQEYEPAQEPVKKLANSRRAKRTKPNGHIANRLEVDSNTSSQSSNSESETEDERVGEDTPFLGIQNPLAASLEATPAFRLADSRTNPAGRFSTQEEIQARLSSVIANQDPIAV

Compound	composite z-score [1]	composite z-score [2]	composite z-score [3]	composite z-score [4]	composite z-score [5]	composite z-score [6]	composite z-score [7]	z-score [8]	composite z-score [9]	composite z-score [10]
CCCNC(=O)OC[C@H]1O[C@H](CCON=C(C)CCN2CCc3nc(-c4ccccc4)c(-c4ccccc4)cc3C2)C=C[C@@H]1Oc1ccc(OC)cc1	-0.369	0.0379	-0.116	0.118	-0.247	0.48	0.524	0.198 (inactive)	0.142	-0.0994
COCn1c2ccccc2c2nnc(C(C)=O)nc21	-0.401 and -0.253	0.416 and -0.0491	-0.108 and -0.112	0.111 and 0.226	-0.0995 and 0.194	-0.325 and -0.146	-0.29 and -0.548	0.51 (inactive) and 0.697 (inactive)	0.252 and -0.0637	-0.0994 and 0.0515
CC(C)[Si]1(C(C)C)OCc2cc(CCCc3cc4c(c(CCc5ccccc5)n3)[Si](C(C)C)(C(C)C)OC4)nc(CCc3ccccc3)c21	-0.0088 and -0.516	0.0696 and 0.445	-0.105 and -0.12	-0.841 and 0.402	-0.0702 and 0.469	-0.429 and -0.0826	-0.688 and 0.277	-0.712 (inactive) and 0.124 (inactive)	-0.0006 and 0.0171	0.141 and 0.065
C=CCN(C(=O)C1N(c2c(Cl)cccc2CO)C(=O)C2C(C(=O)O)C3C=CC21O3)c1ccc(OC)cc1 (stereo not given)	0.778 and 0.859	-1.57 and -1.33	-0.119 and -0.252	-0.653 and -1.76	-1.09 and -1.92	-0.515 and -0.497	0.507 and -0.579	1.48 (inactive) and -1.39 (inactive)	-0.826 and -0.934	-0.283 and -0.517
CCCCCN1CC=CC23O[C@@H]4C=CCCOC(=O)C4[C@H]2C(=O)N(C(C)CO)[C@@H]3C1=O (stereo not given in full)	-1.32 and 1.66	0.852 and -1.23	-0.0341 and -0.148	-0.202 and -0.431	-0.88 and -0.932	1.03 and 1.11	1.54 and 1.32	0.212 (inactive) and 0.0905 (inactive)	-0.678 and 0.24	-1.02 and -0.274
C=CCN(C(=O)C1N(c2c(Cl)cccc2CO)C(=O)C2C(C(=O)O)C3C=CC21O3)C(C)(C)C (stereo not given)	-0.933 and 1.87	-1.67 and -0.997	-0.238 and -0.0459	-0.782 and -0.419	-0.872 and -1.15	0.0516 and -0.736	0.0868 and -0.844	0.756 (inactive) and -1.07 (inactive)	-0.347 and -0.422	-1.01 and 0.51
O=C1[C@H]2[C@H]3[C@H](O)[C@H](O)CC(=NOCc4ccccc4)[C@H]3CC[C@H]2C(=O)N1Cc1ccccc1	-0.51	0.887	-0.109	0.186	0.189	-0.226	-0.263	0.224 (inactive)	0.223	-0.274
C=CCN(Cc1ccccc1)C(=O)C(c1cccs1)N(C(=O)/C=C\C(=O)O)c1ccc(CCO)cc1 (stereo not given)	1.05 and 0.697	-1.89 and -1.8	-0.175 and -0.232	-1.05 and -0.73	-1.36 and -1.96	-0.789 and -0.264	1.25 and 1.43	0.0388 (inactive) and -0.725 (inactive)	-0.966 and -0.865	-0.369 and 0.205
COC(=O)C1=C(C)N(Cc2ccccc2)C2=C(C(=O)c3ccccc3)[C@H](c3ccccc3)[C@@](O)(C(=O)OC)C(=O)N2[C@@H]1c1ccccc1	-0.195 and -0.325	-0.16 and 0.0962	-0.0759 and -0.0691	0.429 and 0.387	0.98 and 0.272	0.296 and -0.085	0.672 and 0.253	-0.363 (inactive) and 0.429 (inactive)	0.128 and 0.0478	-0.236 and 0.625
C=CCN(C(=O)C1N(CCOCCO)C(=O)C2C(C(=O)O)C3C=CC21O3)c1ccc(OC)cc1 (stereo not given)	1.11 and 1.65	-1.59 and -1.21	-0.184 and -0.254	-0.719 and -1.97	-2.35 and -1.84	0.555 and 2.07	0.328 and 0.86	-0.408 (inactive) and -0.715 (inactive)	-0.654 and -0.932	-0.581 and -0.349
C=CCN(CCCCC)C(=O)C1N(CCOCCO)C(=O)C2C(C(=O)O)C3C=CC21O3 (stereo not given)	0.555 and 0.963	-0.771 and -0.902	-0.191 and -0.283	-1.87	-0.459 and -2.05	0.17 and -0.496	0.891 and 1.05	0.306 (inactive) and 0.0282 (inactive)	-0.211 and -0.726	-0.171 and -0.182
C[C@@]1([C@@H](NC(=O)Cc2ccccc2)c2ccc(-c3ccccc3)cc2)C[C@H]1C1CCCCC1	1.12 and 2.03 and -0.0771	0.528 and 0.149 and 0.36	0.611 and 0.674 and -0.218	0.602 and 0.59 and 0.392	0.866 and 0.815 and 0.536	1.41 and 0.96 and 0.841	0.911 and 0.56 and 0.909	-1.2 (inactive) and -0.806 (inactive) and 1.29 (inactive)	0.57 and 2.41 and 1.59	0.319 and 2.76 and -0.609
C=CCN(CCCC)C(=O)C(c1cccs1)N(C(=O)/C=C\C(=O)O)c1ccc(CCO)cc1 (stereo not given)	0.655 and 1.21	0.005 and 0.531	-0.0493 and -0.166	0.115 and -1.62	-1.83 and -2.34	0.863 and -0.409	0.867 and -0.0384	1.61 (inactive) and 1.37 (inactive)	-0.498 and -1.07	-0.137 and -0.296
COC(=O)C1=C(C)N(Cc2ccccc2)[C@]23O[C@](C(=O)OC)(C(=O)N2[C@@H]1c1ccccc1)[C@H]1C(=O)N(c2ccccc2)C(=O)[C@H]13	-0.387 and -0.343	0.446 and 0.277	-0.0747 and 0.41	-0.116 and 0.883	1.18 and 0.445	0.288 and 0.212	1.07 and 1.09	-0.507 (inactive) and -0.154 (inactive)	0.0931 and 0.64	0.192 and -0.0672
CON(C)C(=O)c1nnc2c3ccccc3n(S(=O)(=O)c3ccc(C)cc3)c2n1	-0.492 and -0.386	0.216 and 0.226	-0.208 and 0.0937	0.455 and 0.814	0.81 and 0.675	1.08 and 0.789	0.804 and 1.19	161 (active) and 193 (active)	-0.458 and 0.184	0.12 and 0.28
C=C[C@H](C)[C@H](O)c1ccc(O)c2ccccc12	0.101 and 0.398	0.848 and -0.282	-0.144 and -0.0541	-0.737 and -0.0937	-1.43 and -0.16	-0.532 and -0.889	0.316 and -0.53	-0.891 (inactive) and -0.971 (inactive)	-1.03 and -0.735	-0.12 and -0.0994
